Results on five compounds are retold here after PubChem BioAssay AID652128 (Broad Institute, 2013).

The structures appear in SMILES notation. Some of the results follow. Inconclusive results are not listed. The source made the active and inactive calls.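 Rule for the calls: active = fitted half-maximal concentration for signal loss at or below twice the highest dose tested, in every separate run (actives reach about 64 µM in these data); inconclusive = runs disagree, or flat partial signal loss, or poor fit; inactive = the rest.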

This test is described as follows: DNA-binding compounds via dye displacement, dose response, artefact control for RAD52 inhibitor project, biochemical, fluorescence polarization, cherry-pick (AID 652128). As to conditions: Salmon sperm DNA/acridine orange FP displacement.
For `COc1ccc2c(c1O)-c1cccc3c1[C@@H](C2)N(C)CC3`, the compound was classed as inactive.
On to `CCOc1cccc(=NC2CCCCC2)c2c(C)[nH]c(C)c12`, for which the AC50 is 36 µM (active).
As to `CCCCCCCCCCCCn1ccc(=N)cc1`, the result was inactive.
The same measure, in the same setting: for `CC1=CC(=Cc2sc3ccccc3[n+]2C)C=C(C)O1` the value was “inactive”; for `C[N+]1(C)CCOC(O)(c2ccc(-c3ccc(C4(O)C[N+](C)(C)CCO4)cc3)cc2)C1` (stereo not given), “inactive”.
